In PubChem BioAssay (NCI):
The panel holds about 79,000 compounds, 15% with a hit somewhere; the sample as a whole holds those more often. Activity calls are given as the source filed them. Cut-off read from the data, not from the text of the source: active = growth inhibition above about 70%; inactive = the rest.

Tests used:
[1] = NCI Yeast Anticancer Drug Screen. Data for the rad50 strain (AID 155);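 note: 0% = growth of vehicle-only cultures of the same strain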; settings: S. cerevisiae rad50 strain growth inhibition, hits give high values
Procedure, shortened: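 Compounds were tested on a yeast strain with an engineered DNA damage repair alteration; the reported value is growth inhibition normalised to vehicle treatment.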

[2] = NCI Yeast Anticancer Drug Screen. Data for the mec2-1 strain (AID 157); settings: S. cerevisiae mec2-1 strain, hits give high values
Procedure, shortened: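 Readout is yeast growth inhibition, normalised to vehicle-treated controls, in the mec2-1 strain exposed to compound.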

[3] = NCI Yeast Anticancer Drug Screen. Data for the sgs1 mgt1 strain (AID 161);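 note: 0% = growth of cultures given vehicle only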; settings: S. cerevisiae sgs1 mgt1 strain, hits give high values
Procedure, shortened: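 This yeast growth screen uses a strain with defined DNA-repair lesions; compound-treated growth is compared with vehicle-treated growth.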

[4] = NCI Yeast Anticancer Drug Screen. Data for the cln2 rad14 strain (AID 165);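 note: 0% = growth equal to vehicle treated cultures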; settings: S. cerevisiae cln2 rad14 strain, hits give high values
Procedure, shortened: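 Relative to vehicle controls, growth inhibition of compound-treated cln2 rad14 yeast was recorded.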

[5] = NCI Yeast Anticancer Drug Screen. Data for the bub3 strain (AID 167); settings: S. cerevisiae bub3 mutant strain, hits give high values
Procedure, shortened: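 Growth of a checkpoint-deficient yeast mutant is measured after compound exposure. Values represent inhibition relative to vehicle.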

[6] = NCI Yeast Anticancer Drug Screen. Data for the mlh1 rad18 strain (AID 175); settings: S. cerevisiae mlh1 rad18 strain growth inhibition, hits give high values
Procedure, shortened: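 Test agents were incubated with a yeast strain of defined genotype (DNA damage repair defect). Inhibition of growth was derived by comparison with vehicle-exposed cultures.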

[7] = at 5.0 µM (retest, dose inferred, filed as 0.5)
[8] = at 50.0 µM (retest, dose inferred, filed as 5.0)

Measured: growth inhibition

[Br][Ni][Br].c1ccc(CN2CCN(Cc3ccccc3)CCN(Cc3ccccc3)CCN(Cc3ccccc3)CC2)cc1
inactive: [1]; [7] 0% | [2]; [7] 0% | [2]; [8] 62% | [3]; [7] -2% | [3]; [8] 65% | [4]; [7] -2% | [5]; [7] 3% | [6]; [7] 3%
active: [1]; [8] 82% | [1]; at 50.0 µM 96.7% | [2]; at 50.0 µM 98.3% | [3]; at 50.0 µM 97.6% | [4]; [8] 78% | [4]; at 50.0 µM 98.2% | [5]; [8] 92% | [5]; at 50.0 µM 98.5% | [6]; [8] 92% | [6]; at 50.0 µM 98.2%

Nc1ccc(N=Nc2ccccc2)cc1
inactive: [1]; [7] 1% | [1]; at 50.0 µM 69.7% | [2]; [7] -4% | [2]; [8] 37% | [2]; at 50.0 µM 17.6% | [3]; [7] 1% | [3]; at 50.0 µM 37.4% | [4]; [7] 5% | [4]; [8] 50% | [4]; at 50.0 µM 3.25% | [5]; [7] 3% | [5]; [8] 43% | [5]; at 50.0 µM 37.4% | [6]; [7] 1%
active: [1]; [8] 76% | [3]; [8] 92% | [6]; [8] 78% | [6]; at 50.0 µM 82.5%

CC[N+](C)(CC)CCNC(=O)C(O)(c1ccccc1)c1ccccc1
active: [1]; at 50.0 µM 92.7% | [2]; at 50.0 µM 95.5% | [3]; at 50.0 µM 96.5% | [4]; at 50.0 µM 93.2% | [5]; at 50.0 µM 95.1% | [6]; at 50.0 µM 94.4%
inactive: [1]; [7] -8% | [1]; [8] 40% | [2]; [7] -13% | [2]; [8] 52% | [3]; [7] -6% | [3]; [8] 36% | [4]; [7] -2% | [4]; [8] 35% | [5]; [7] -5% | [5]; [8] 23% | [6]; [7] -1% | [6]; [8] 40%

C[N+](C)(C)CC1CCC(C[N+](C)(C)C)C1=O (configuration not stated)
inactive: [1]; [7] -1% | [1]; [8] 6% | [1]; at 50.0 µM -1.75% | [2]; [7] 11% | [2]; [8] 26% | [2]; at 50.0 µM -1.05% | [3]; [7] 0% | [3]; [8] -47% | [3]; at 50.0 µM -4.05% | [4]; [7] -7% | [4]; [8] 5% | [4]; at 50.0 µM 16.3% | [5]; [7] -2% | [5]; [8] 6% | [5]; at 50.0 µM 27.5% | [6]; [7] -3% | [6]; [8] 3% | [6]; at 50.0 µM -14.2%

NN1CCCC1C(=O)O (configuration not stated)
inactive: [1]; [7] -1% | [1]; [8] 2% | [1]; at 50.0 µM 23.1% | [2]; [7] -2% | [2]; [8] -1% | [2]; at 50.0 µM 53.1% | [3]; [7] 0% | [3]; [8] 0% | [3]; at 50.0 µM 28.2% | [4]; [7] 3% | [4]; [8] -2% | [5]; [7] 4% | [5]; [8] -2% | [6]; [7] -1% | [6]; [8] 2% | [6]; at 50.0 µM 65.6%
active: [4]; at 50.0 µM 76.2% | [5]; at 50.0 µM 99.3%

O=c1oc2ccccc2c(O)c1C(c1ccco1)c1c(O)c2ccccc2oc1=O
inactive: [1]; [7] 11% | [1]; [8] 22% | [2]; [7] 13% | [2]; [8] 24% | [3]; [7] -6% | [3]; [8] 43% | [3]; at 50.0 µM 44.2% | [4]; [7] 16% | [4]; [8] 28% | [4]; at 50.0 µM 41.5% | [5]; [7] 9% | [5]; [8] 56% | [5]; at 50.0 µM 34.2% | [6]; [7] 9% | [6]; [8] 19% | [6]; at 50.0 µM 27.5%
active: [1]; at 50.0 µM 79% | [2]; at 50.0 µM 79.2%

O=[N+]([O-])c1ccc(SC2CCCCCCC2Cl)c([N+](=O)[O-])c1 (configuration not stated)
active: [3]; [8] 76% | [5]; [8] 85% | [6]; at 50.0 µM 72.8%
inactive: [1]; [7] 6% | [1]; [8] 22% | [1]; at 50.0 µM 22.1% | [2]; [7] 8% | [2]; [8] 41% | [2]; at 50.0 µM 4.3% | [3]; [7] 10% | [3]; at 50.0 µM 30.1% | [4]; [7] -1% | [4]; [8] 29% | [4]; at 50.0 µM 14.8% | [5]; [7] 15% | [5]; at 50.0 µM 20.5% | [6]; [7] 7% | [6]; [8] 53%

O=P(c1ccccc1)(c1ccccc1)c1ccccc1.O=P(c1ccccc1)(c1ccccc1)c1ccccc1.S=C=[N][Sn]([N]=C=S)([N]=C=S)[c]1ccccc1
active: [1]; [8] 98% | [1]; at 50.0 µM 99.5% | [2]; [8] 99% | [2]; at 50.0 µM 99.5% | [3]; [8] 99% | [3]; at 50.0 µM 99% | [4]; [8] 98% | [4]; at 50.0 µM 97.8% | [5]; [8] 99% | [5]; at 50.0 µM 99.2% | [6]; [7] 72% | [6]; [8] 99% | [6]; at 50.0 µM 97.7%
inactive: [1]; [7] 58% | [2]; [7] 21% | [3]; [7] 62% | [4]; [7] -2% | [5]; [7] -2%
